Compound activity from PubChem.
GLP-1R agonist = activates the human GLP-1 receptor; P43220; HEK293 GLP-1R CRE-luciferase, luminescence, 4-6 h; cells express a hypersensitive GLP-1R form; Potency, µM (titrated, usually from 45.6 µM), without a hit: at the top dose activation, most hits filed as activators; 0.007% of 380,000 active; AID 624172; also: % of control where 0% means no effect
GLP1R cytotox = cytotoxic in the GLP-1 receptor inverse agonist counter-screen | HEK293 cAMP-luciferase reporter cells, luminescence, 24 h | Potency, µM (top dose mostly 38.3 µM), for inactives: at the highest dose activity change, negative = inhibition, hits mostly inhibitors | 0.13% of 410,000 active;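 also: loss of luciferase light is scored as toxicity; % is scaled to controls: 0 for no effect and ±100 for the full control effect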
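A 23 nL compound transfer followed 12 hours of cell culture at 37 deg C; exposure then lasted 24 hr. Luciferase assay detection reagent was dispensed and plates read for luminescence after a 12 min room-temperature wait.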
GLP-1R inv ag = acts as inverse agonist at human GLP-1 receptor; P43220; HEK293 GLP-1R CRE-luciferase, luminescence, 24 h; GLP-1R form is constitutively active; Potency, µM (series often up to 38.3 µM), for inactives: at the top dose activity change, negative = inhibition, actives largely listed as inhibitors; 1.6% of 410,000 active; also: % is scaled to controls: 0 for no effect and ±100 for the full control effect; nearly all actives have a fitted effect of over 55% in size
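Cells are plated, allowed 12 hours at 37 deg C, then treated with compounds for 24 hr before luciferase detection reagent is added and luminescence is read after 12 min at room temperature. The HEK293 line carries constitutively active GLP-1R with a cAMP-responsive reporter.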
PTHR1 ag = agonists of human PTHR1 parathyroid hormone receptor; 0.075% of 410,000 active; Potency, µM (doses to about 115 µM), for the others: top-dose activation, actives largely listed as activators; HEK293 GP2 PTHR1 cells, GloSensor cAMP luminescence, 1 h; Q03431; also: nearly all actives have a fitted effect of over 55% in size
Target sequence (Q03431 whole entry, looked up): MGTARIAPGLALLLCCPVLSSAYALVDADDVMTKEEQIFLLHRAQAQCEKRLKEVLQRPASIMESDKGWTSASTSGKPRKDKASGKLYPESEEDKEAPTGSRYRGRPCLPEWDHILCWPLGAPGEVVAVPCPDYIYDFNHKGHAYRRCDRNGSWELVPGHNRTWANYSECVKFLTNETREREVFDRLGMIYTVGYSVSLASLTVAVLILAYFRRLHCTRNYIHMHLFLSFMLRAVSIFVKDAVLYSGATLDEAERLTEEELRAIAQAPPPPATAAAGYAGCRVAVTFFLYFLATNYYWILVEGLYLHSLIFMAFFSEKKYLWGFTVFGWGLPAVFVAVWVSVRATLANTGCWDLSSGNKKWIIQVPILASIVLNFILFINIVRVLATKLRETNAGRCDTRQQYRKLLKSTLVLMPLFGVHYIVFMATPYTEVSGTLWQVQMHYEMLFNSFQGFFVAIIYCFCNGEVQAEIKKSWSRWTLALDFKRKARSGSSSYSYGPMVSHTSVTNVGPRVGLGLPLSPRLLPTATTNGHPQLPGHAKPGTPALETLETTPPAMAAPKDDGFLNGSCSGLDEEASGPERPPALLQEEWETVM
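HEK-293-derived GP2 cells expressing PTHR1 and a GloSensor cAMP reporter, 3,000/well, plated overnight, given luciferin plus IBMX (each 0.5 mM as added) for 1 h at 37 °C, then compound for 1 h at 37 °C. Luminescence was read after 15 min at room temperature.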
An asterisk follows results filed as active; i = inactive; ? = inconclusive; . = not tested or not shown; [ ] = remark or other dose. Sampled rows, rich in hits. Any-hit rate of the full collection: about 1.7%. Calls follow the shape of the dose curve; as a rule, active = well fitted curve in the direction sought with a large enough effect; inconclusive = small, poorly fitted or top-dose-only effect, or another doubt; inactive = no such curve, though single readings can be large; an effect the other way counts as inactive or inconclusive. Potency is read from the fitted curve at half-maximal effect.

SMILES | GLP-1R agonist | GLP1R cytotox | GLP-1R inv ag | PTHR1 ag
COc1cc(C)ccc1OCCSc1nc2ccc(NC(C)=O)cc2s1 | . | -5% | -15% | i
Oc1ccc(-c2n[nH]c(C(F)(F)F)c2-c2ccccc2)c(O)c1 | 2% | -9% | ? | -80%
Oc1c(C(c2ccccc2Cl)N2CCCC2)sc2nc(-c3ccco3)nn12 (stereo not given) | . | -16% | -27% | i
Cc1ccc(NC(=S)N=Nc2c(O)[nH]c3ccccc23)cc1 | 11% | 4µM* | ? | -4%
CCc1cccc(C)c1NC(=O)CN1C(=O)C2(SCC(=O)N2c2cc(C)cc(C)c2)c2ccccc21 (stereo not given) | -1% | 1% | -28% | i
O=c1c2ccccc2sc2c(CO)ccc(NCCN3CCCCC3)c12 | -13% | 7.9µM* | 10µM* | i
Cc1ccc(N2C(=O)CSC23C(=O)N(CC(=O)NCCc2ccccc2)c2ccccc23)cc1 (stereo not given) | 4% | 2% | 2% | -10%
Cc1cc(S(=O)(=O)N2CCN(c3c(C)cccc3C)CC2)ccc1F | -7% | -1% | ? | i
COC(=O)C1(C)CCCC2(C)C3CCC(C(C)C)C(CO)C3C(CO)CC12 (stereo not given) | 0% | ? | 10µM* | -45%
CCOC(=O)Nc1ccc2c(c1)C(=NNC(N)=S)c1ccccc1-2 | -18% | 4µM* | ? | -39%
CN(C)CCCN(C(=O)c1sc2ccccc2c1Cl)c1nc2ccc(F)cc2s1 | 4% | -27% | 10µM* | i
Cc1ccccc1CC1(CO)CCCN(Cc2ccn[nH]2)C1 (stereo not given) | 6% | -3% | ? | i
CCN(CC)CCCC(C)Nc1nccc2c(Cl)cccc12 (stereo not given) | -5% | ? | 4.5µM* | -7%
Cc1ccccc1NC(=O)CSC1=Nc2ccccc2C2=NC(CCC(=O)NCc3ccccc3)C(=O)N12 (stereo not given) | . | 13% | 2% | 2%
CCOC(=O)c1cc2c(=O)n3ccccc3nc2n(CCCOC)c1=NC(=O)c1cc2ccccc2o1 | . | -5% | 15% | i
CN(C(=S)Oc1ccc(C(=O)Nc2ccccc2)cc1)c1ccccc1 | 2% | 2% | 8.9µM* | -22%
CCCS(=O)(=O)c1ncc(Cl)c(C(=O)N(Cc2ccccc2)Cc2ccco2)n1 | . | 10µM* | 13µM* | -93%
Cc1cc(Nc2ccccc2C(=O)O)ccc1Cl | -5% | . | . | .
Cc1ccccc1NC(=O)c1ccc(-c2ccc(Cl)cc2Cl)o1 | 9% | 0% | ? | -8%
COc1ccccc1-c1c(-c2ccc(O)cc2O)n[nH]c1C(F)(F)F | -3% | -15% | 11µM* | -19%
CCc1ccc(CNC(=O)C2CCN(c3nnc(-n4c(C)ccc4C)s3)CC2)cc1 | . | 1% | -11% | i
COc1ccc(Cl)cc1NC(=O)Cn1nc(C(F)(F)F)c2c1CCC2 | -8% | 3% | ? | -2%
C[C@@H](CSc1ccc(Br)cc1)CN1CC[C@H](NC(=O)OCc2ccccc2)CCC1=O | -6% | -3% | ? | i
CCN(CC)c1ccc(NC(=O)CN2C(=O)c3cccnc3Oc3ccccc32)c(C)c1 | . | 3% | 17% | ?
CCC(C)n1c(SCc2ccc(C(C)(C)C)cc2)nc2ccsc2c1=O (stereo not given) | . | 20% | 1% | -2%
SMILES | GLP-1R agonist | GLP1R cytotox | GLP-1R inv ag | PTHR1 ag
COc1cccc(C(=O)NCCc2sc(-c3cccc(C)c3)nc2C)c1 | -4% | -14% | ? | -33%
COc1ccccc1CNC(=O)c1cc2cccc3c2n1CC(C)S3 (stereo not given) | . | -11% | ? | 0%
OCCN1CCN(c2nc(-c3ccccc3)c3cc(Cl)ccc3n2)CC1 | -20% | 117% | 3.5µM* | -18%
CCc1ccccc1OCC(=O)Nc1cccc(S(=O)(=O)N2CCCC2)c1 | 8% | 2% | 11µM* | -28%
CN(C)S(=O)(=O)c1ccc(C(=O)NCCSc2c(-c3ccc(Br)cc3)[nH]c3ccccc23)cc1 | . | 0% | 5% | -5%
CCOc1ccc(C(O)(CCC(C)C)C(CN2CCOCC2)c2ccccc2)cc1 (stereo not given) | 11% | ? | 3.2µM* | -21%
CN1C[C@@H]2C(c3ccc(C(F)(F)F)cc3)C3(c4ccc(C#N)cc4)CC2(C3)[C@H]1c1ccccc1 (stereo not given in full) | -2% | -27% | 10µM* | i
OCCN(CCO)c1ccc2ccccc2c1 | 1% | -4% | -26% | -20%
Cc1ccc2c(c1)c1c(n2CC(O)Cn2ccnc2C)C(=O)CCC1 (stereo not given) | -3% | 2% | ? | i
O=C(Cc1cccc2ccccc12)NC(NC(=S)Nc1ccccc1Cl)C(Cl)(Cl)Cl (stereo not given) | -16% | -17% | 4.5µM* | -24%
O=C(Nc1ccc(F)cc1)c1ccccc1Oc1ccc(C(F)(F)F)cc1[N+](=O)[O-] | -12% | ? | 10µM* | -35%
CC(NCc1cccc(OCc2ccccc2)c1)C(O)c1ccccc1 (stereo not given) | 22% | ? | 8.9µM* | -22%
O=C(NCc1cccnc1)c1nn(-c2ccc(Cl)cc2)nc1CO | . | 1% | 11% | i
Cc1cccc(NC(=O)CSc2cccc3cccnc23)c1 | 24% | -9% | -8% | i
CCC(C)n1c(SCc2ccccc2)nc2ccsc2c1=O (stereo not given) | 1% | 11% | 7.9µM* | i
COC(=O)c1c(SC)nc2ccccc2c1OCc1ccc(C)cc1 | . | 6% | ? | i
COc1cccc(NC(=O)C(Sc2nnc(Nc3ccccc3C)s2)c2ccccc2)c1 (stereo not given) | -10% | ? | 10µM* | i
